Screening results as filed in PubChem BioAssay.
An excerpt weighted towards active compounds, which were near 9.5% of everything screened.
SARS PLP yeast – qHTS of Yeast-based Assay for SARS-CoV PLP; S. cerevisiae expressing SARS-CoV PLpro, growth rescue; Potency, µM (series often up to 32.9 µM), hits mostly activators; hit rate 0.19% among 330,000; further: nearly all actives have a fitted effect of over 55% in size
NS1 function inh – qHTS Assay for Inhibitors of Influenza NS1 Protein Function; Potency, µM (top dose mostly 46.1 µM); hit rate 0.4% among 270,000; AID 2326, 2010; further: actives are rising curves; nearly all actives have a fitted effect of over 50% in size
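OD600 was taken as the measure of yeast growth restored by compound in an NS1-expressing S. cerevisiae strain. Cells had been washed out of glucose medium and diluted 1:100 into galactose -URA medium, pH 6.0.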
RE007 growth inh – qHTS Assay for Inhibitors of the HIV-1 protein Vpr; S. pombe RE007 Vpr strain, BacTiter-Glo ATP luminescence, 24 h; Potency, µM (series often up to 92.2 µM), most hits filed as inhibitors; hit rate 0.21% among 360,000; AID 651644, 2012; active means well fitted falling curve with a large enough effect; inconclusive means small, poorly fitted or top-dose-only effect; inactive means no such curve, though single readings can be large or run the other way; further: nearly all actives have a fitted effect of over 50% in size
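Fission yeast RE007 carrying one integrated HIV-1 vpr copy, seeded at OD 0.01 in PMG+AL medium with 23 nL pinned compound. Grown 24 h at 30 degrees; viability read by BacTiter-Glo luminescence after 5 min.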
Pf growth 96h – Primary qHTS for delayed death inhibitors of the malarial parasite plastid, 96 hour incubation; P. falciparum luciferase reporter growth, 96 h; Potency, µM (top dose mostly 28.7 µM), actives largely listed as inhibitors; hit rate 6.9% among 320,000; active means well fitted inhibition curve with a large enough effect; inconclusive means small, poorly fitted or top-dose-only effect, or another doubt; inactive means no such curve, though single readings can be large or run the other way
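Infected RBCs, 2% Hct / 0.05% parasitemia final; luciferase-reporter P. falciparum; cpd 96 h, 37 C, 5% CO2; luciferase detection reagent; luminescence.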
Pf growth 48h – Primary qHTS for delayed death inhibitors of the malarial parasite plastid, 48 hour incubation; P. falciparum luciferase growth in erythrocytes, 48 h; Potency, µM (titrated, usually from 28.7 µM), most hits filed as inhibitors; hit rate 5.9% among 310,000; AID 504832, 2011; active means well fitted inhibition curve with a large enough effect; inconclusive means small, poorly fitted or top-dose-only effect, or another doubt; inactive means no such curve, though single readings can be large or run the other way
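Compounds are pin-transferred into medium, infected erythrocytes (2% hematocrit, 0.1% parasitemia final) are added, and plates sit one parasite generation at 37 C in 5% CO2. Detection reagent is then added and luminescence measured.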
Numbers stand for hits; i = inactive; ? = inconclusive; nt = not tested or not shown; [ ] = remark or other dose. Unless noted, the call rests on the fitted dose curve.

SMILES	SARS PLP yeast	NS1 function inh	RE007 growth inh	Pf growth 96h	Pf growth 48h
COc1cc(C(c2c(C)[nH][nH]c2=O)c2c(C)[nH][nH]c2=O)cc(Br)c1OC	i	i	i	7.4µM	i
COc1ccccc1C(=O)NC(=O)COC(=O)CNC(=O)c1ccccc1F	i	nt	i	nt	nt
Cc1c(C(=O)N/N=C/c2cccc(O)c2)nnn1-c1nonc1N	i	i	i	13.1µM	?
O=C(CSc1nc2ncccc2[nH]1)c1cccc([N+](=O)[O-])c1	i	?	i	?	?
CCCN(CC(=O)Nc1ccccc1OC)C(=O)CSC(=S)N1CCCC1	i	nt	i	?	?
c1ccc2c(c1)CCN(c1nc(CN3CCOCC3)nc3sc4c(c13)CCCC4)C2	i	i	i	?	14.7µM
Cc1ccc(/C=N/c2sc3c(c2C#N)CCC3)s1	i	i	i	7.38µM	i
O=C(CCn1cccc1)NCCc1ccc(Cl)cc1	i	i	i	10µM	i
CCCn1c(SCC(=O)Nc2cccc(C(=O)OC)c2)nnc1-c1cccnc1	i	i	i	10µM	i
COc1ccccc1/C=C1/C(=N/O)C2CCN1CC2	i	i	i	i	11.7µM
CCCCn1c(SCC(=O)NCc2ccccc2)nc2ccc(N3CCOCC3)cc2c1=O	i	i	i	i	12µM
CCCCn1c(NC(C)CC)nc2c1c(=O)[nH]c(=O)n2C (stereo unspecified)	i	i	i	4.7µM	?
COc1cc(CNCc2ccccc2)c(Br)cc1OC1CCCC1	i	i	i	i	?
COc1cc(C(=O)NCC2CCCO2)ccc1OCc1ccc(Cl)cc1 (stereo unspecified)	i	nt	i	?	?
COC(=O)C[C@H]1C=C[C@@H](NC(=O)C2CC2)[C@@H](CO)O1	nt	nt	i	nt	nt
COc1cccc(-c2nc(CS(=O)CC(=O)NCc3ccc4c(c3)OCO4)c(C)o2)c1 (stereo unspecified)	i	i	i	i	nt
Cc1cc(=O)n2[nH]c(-c3ccccc3Cl)cc2n1	i	i	i	7.4µM	i
O=C(C1=C[C@H](c2ccc3c(c2)OCO3)C[C@H](OCc2ccc(CO)cc2)O1)N1CCN(Cc2ccc3c(c2)OCO3)CC1	i	i	i	13µM	4.1µM
N=C1/C(=C\c2coc3ccccc3c2=O)C(=O)N=C2SC(c3ccncc3)=NN12	i	i	14µM	?	?
Cc1ccccc1OCC(=O)NCC(=O)N/N=C/c1ccc(Br)o1	i	i	nt	i	i
CN1CCN(C(=O)C2=C[C@@H](c3ccc4c(c3)OCO4)C[C@@H](OCc3ccc(CO)cc3)O2)CC1	i	i	i	i	i
COc1ccc(N2C(=O)c3ccccc3NC23C(=O)N(C)c2ccccc23)cc1 (stereo unspecified)	i	i	i	nt	i
Cc1cc2c(s1)c1c(n2C)C(=O)N(Cc2ccccc2F)C1	i	nt	nt	?	?
Cc1ccc(NC(=O)c2ccc(CSc3ccccn3)cc2)c(O)c1	i	i	i	3.7µM	1.5µM
Cc1ccc(Cn2c(SCC(=O)NCc3ccco3)nc3ccsc3c2=O)cc1	i	i	i	?	13.1µM
SMILES	SARS PLP yeast	NS1 function inh	RE007 growth inh	Pf growth 96h	Pf growth 48h
O=C(C1=C[C@H](c2ccc(Br)cc2)C[C@H](OCc2ccc(CO)cc2)O1)N1CCN(Cc2ccc3c(c2)OCO3)CC1	i	i	i	7.4µM	?
O=C(OCCNc1nc(-c2ccccc2)nc2ccccc12)c1cccnc1	i	i	i	i	i
CC(C)C(=O)Nc1ccc(N2CCCC2)c(Cl)c1	i	nt	i	i	i
CSc1cccc(NC(=O)c2ccc(CN3CCc4ccccc4C3)cc2)c1	i	i	i	i	4.1µM
Cc1ccc(C2CC(=O)NC(SCC(N)=O)=C2C#N)s1 (stereo unspecified)	i	nt	i	i	i
Cc1ccc(S(=O)(=O)N2CCC(C(=O)N3CC(C)OC(C)C3)CC2)cc1 (stereo unspecified)	i	i	i	?	i
O=C(NNc1ncc(C(F)(F)F)cc1Cl)c1ccc(Cl)c(Cl)c1	i	i	i	?	?
Cc1cc(C(=O)CCC(=O)NC(C)c2ccc(S(N)(=O)=O)cc2)c(C)s1 (stereo unspecified)	i	nt	i	i	i
N#C[C@@H](N=Nc1ccccc1C(=O)O)C(N)=O	nt	i	nt	nt	nt
O=C(CN1CCCCCC1)Nc1cc(C(F)(F)F)ccc1Cl	i	nt	i	i	i
CCCC[n+]1ccn(-c2nc3ccccc3nc2[N-]S(=O)(=O)c2ccc(C)cc2)c1	i	i	i	i	nt
